In PubChem BioAssay (NCI) one finds growth data, which are given here for 8 compounds.

Some test systems named below: HT29 colon; SNB-75 CNS; SNB-19 CNS; U251 CNS; PC-3 prostate; SK-MEL-5 melanoma; UACC-62 melanoma; LOX IMVI melanoma; SK-MEL-28 melanoma; SK-MEL-2 melanoma; EKVX NSCLC; SN12C renal; UO-31 renal; TK-10 renal; ACHN renal; CAKI-1 renal; A498 renal; CCRF-CEM leukemia; MOLT-4 leukemia.
Common to all, as to assay: NCI-60 one-dose screen, 48 h (100 = growth as untreated, 0 = no growth, -100 = all killed)
Conditions in all cases: 10 µM unless noted

About 83,000 compounds went through this panel and 20% of them were active in at least one assay; those are over-represented in the sample as a whole.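 Interpretation: 100, growth as untreated; towards 0, rising growth inhibition; 0, no net growth; 0 to -100, cell death. Compounds scoring below 10 were considered active.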 Unmarked numbers belong to inactive results. The source made the active and inactive calls.

In the case of `CC(C)(C)n1cc(-c2ccnc(NCCNS(=O)(=O)c3cccc4ccccc34)c2)c(-c2cccc(F)c2)n1`, the growth in the assay with HT29 colon was -29.6% (active); in the assay with SNB-75 CNS, -17.6% (active); with SNB-19 CNS, 27.5%; in the assay with U251 CNS it was -18.7% (active); in the assay with PC-3 prostate, 4.9% (active); with SK-MEL-5 melanoma, -97.1% (active). Besides, the growth is 8% (active) in the assay with UACC-62 melanoma; -86.8% (active) with LOX IMVI melanoma; -2.58% (active) in the assay with SK-MEL-28 melanoma; -35.3% (active) in the assay with SK-MEL-2 melanoma; 8.04% (active) with EKVX NSCLC; -88.4% (active) in the assay on SN12C renal. The growth with UO-31 renal is -38.2% (active); with TK-10 renal it was -80% (active); in the assay on ACHN renal, -58.5% (active); with CAKI-1 renal, -54.7% (active); in the assay with A498 renal, -73.1% (active); in the assay on CCRF-CEM leukemia, 11%. Besides, the growth with MOLT-4 leukemia is -15.5% (active).

`CC1(C)CCC(S(=O)(=O)c2ccc3c(c2)/C(=N\O)c2cc(S(=O)(=O)N4CCC(O)(c5cccc(C(F)(F)F)c5)CC4)ccc2-3)CC1`: the growth with HT29 colon is -80.1% (active); with SNB-75 CNS, -98.2% (active); in the assay with SNB-19 CNS, -81.9% (active); in the assay with U251 CNS it was -98.6% (active); in the assay with PC-3 prostate it was -71.5% (active); in the assay on SK-MEL-5 melanoma, -92.7% (active). The growth was -84.9% (active) with UACC-62 melanoma; -86.1% (active) in the assay on LOX IMVI melanoma; -71.7% (active) in the assay on SK-MEL-28 melanoma; -90.2% (active) in the assay on SK-MEL-2 melanoma; -33.4% (active) with EKVX NSCLC; 3.73% (active) in the assay with SN12C renal. Further, the growth with UO-31 renal is 45.6%; in the assay with TK-10 renal, -35.7% (active); in the assay on ACHN renal, -13.3% (active); in the assay with CAKI-1 renal, -37.7% (active); with A498 renal, -51.5% (active); in the assay on CCRF-CEM leukemia it was -58.4% (active). Also, the growth with MOLT-4 leukemia was -69.2% (active).

On to `COC(=O)c1c2c(c(C)[n+]([O-])c1C)C(=O)C(NCc1ccc(Cl)cc1)=CC2=O`, for which the growth with HT29 colon is 9.34% (active); with SNB-75 CNS, 131%; in the assay on SNB-19 CNS, 84.4%; in the assay with U251 CNS it was 57.2%; in the assay with PC-3 prostate, 33.5%; with SK-MEL-5 melanoma it was 29.9%. Further, the growth is 6.15% (active) with UACC-62 melanoma; 45.8% in the assay on LOX IMVI melanoma; 95.7% with SK-MEL-28 melanoma; 83.4% in the assay with SK-MEL-2 melanoma; 70.9% with EKVX NSCLC; 38% with SN12C renal. Also, the growth with UO-31 renal was 79%; with TK-10 renal, 111%; with ACHN renal, 67.5%; in the assay with CAKI-1 renal, 76.3%; in the assay with A498 renal, 88.2%; in the assay on CCRF-CEM leukemia, 58%. In addition, the growth with MOLT-4 leukemia is 72.8%.

Regarding `CC1=Nc2cnc(Nc3ccc(OCCN4CCCCC4)cc3)nc2Nc2ccccc21`, the growth in the assay on HT29 colon was 50.6%; in the assay with SNB-75 CNS it was 9.67% (active); with SNB-19 CNS it was 87.8%; in the assay on U251 CNS it was 76.6%; in the assay on PC-3 prostate, 48.7%; in the assay with SK-MEL-5 melanoma, 69.2%. The growth in the assay with UACC-62 melanoma is 85.7%; in the assay on LOX IMVI melanoma it was 47.6%; in the assay with SK-MEL-28 melanoma, 99.3%; in the assay with SK-MEL-2 melanoma it was 50.2%; with EKVX NSCLC, 78.3%; with SN12C renal, 49.2%. Also, the growth was 11% in the assay on UO-31 renal; 64.2% in the assay on TK-10 renal; 27.1% with ACHN renal; 17.2% in the assay on CAKI-1 renal; -9.49% (active) in the assay with A498 renal; 70.2% with CCRF-CEM leukemia. Moreover, in the assay on MOLT-4 leukemia, the growth was 25.4%.

Take `Clc1ccc(Sc2cnc(-c3ccccc3)o2)cc1`: the growth in the assay with HT29 colon is 105%; in the assay on SNB-75 CNS, 92.6%; with SNB-19 CNS, 88.4%; with U251 CNS, 91.4%; in the assay on PC-3 prostate, 104%; with SK-MEL-5 melanoma, 97.8%. Moreover, the growth in the assay with UACC-62 melanoma was 102%; with LOX IMVI melanoma, 97.3%; with SK-MEL-28 melanoma, 102%; in the assay with SK-MEL-2 melanoma it was 100%; in the assay with EKVX NSCLC it was 98.5%; with SN12C renal, 101%. The growth is 78.4% in the assay with UO-31 renal; 85.1% in the assay with TK-10 renal; 99.7% in the assay with ACHN renal; 90.2% with CAKI-1 renal; 63.5% in the assay with A498 renal; 99.2% with CCRF-CEM leukemia. In addition, in the assay with MOLT-4 leukemia, the growth was 100%.

As to `CO/N=C(/C)c1ccc(NC(=O)CSc2nnc(-c3ccncc3)n2-c2ccccc2)cc1`, the growth was 78% with HT29 colon; -16.6% (active) in the assay on SNB-75 CNS; 30.4% in the assay on SNB-19 CNS; 17.4% with U251 CNS; 49.9% in the assay with PC-3 prostate; 25.2% in the assay with SK-MEL-5 melanoma. The growth in the assay on UACC-62 melanoma is 26.1%; with LOX IMVI melanoma, 65.5%; in the assay with SK-MEL-28 melanoma it was 64.9%; with SK-MEL-2 melanoma, 67.6%; in the assay on EKVX NSCLC it was 64.3%; in the assay with SN12C renal, 36.1%. In addition, the growth with UO-31 renal is 9.43% (active); with TK-10 renal, -15.3% (active); in the assay on ACHN renal, 10.1%; in the assay with CAKI-1 renal, 26.8%; in the assay with A498 renal, 89.7%; in the assay on CCRF-CEM leukemia it was 91.6%. The growth with MOLT-4 leukemia was 92.2%.

As to `O=C(Cn1c(-c2ccc([N+](=O)[O-])cc2)nc2ccccc21)NNC(=O)c1cccnc1`, the growth in the assay on HT29 colon is 77.2%; in the assay with SNB-75 CNS it was 53.3%; with SNB-19 CNS, 86.5%; with U251 CNS, 77.9%; in the assay on PC-3 prostate it was 69%; with SK-MEL-5 melanoma it was 83.8%. Moreover, the growth in the assay with UACC-62 melanoma was 66.2%; in the assay with LOX IMVI melanoma it was 65.3%; with SK-MEL-28 melanoma it was 108%; in the assay with SK-MEL-2 melanoma it was 103%; in the assay on EKVX NSCLC it was 73.2%; in the assay with SN12C renal, 78.9%. Moreover, the growth in the assay on UO-31 renal is 65.6%; with TK-10 renal, 126%; with ACHN renal it was 84.4%; in the assay with CAKI-1 renal, 71.2%; with A498 renal, 65.1%; in the assay with CCRF-CEM leukemia, 75.6%. The growth in the assay with MOLT-4 leukemia was 79.3%.

Take `CNC(=O)c1cc(Oc2ccc3nc(NC(C)=O)sc3c2)ccn1`: the growth is 110% in the assay on HT29 colon; 84.4% in the assay with SNB-75 CNS; 106% with SNB-19 CNS; 98.4% in the assay on U251 CNS; 96.3% in the assay on PC-3 prostate; 101% in the assay with SK-MEL-5 melanoma. The growth with UACC-62 melanoma is 98.8%; with LOX IMVI melanoma, 93.2%; with SK-MEL-28 melanoma, 105%; in the assay on SK-MEL-2 melanoma, 94.9%; with EKVX NSCLC, 97.8%; in the assay on SN12C renal it was 106%. Moreover, the growth is 95% in the assay on UO-31 renal; 104% in the assay with TK-10 renal; 104% with ACHN renal; 89.2% in the assay with CAKI-1 renal; 106% in the assay on A498 renal; 94.7% in the assay with CCRF-CEM leukemia. Moreover, in the assay on MOLT-4 leukemia, the growth is 90.4%.
